# Assay outcomes from PubChem.
# LYPLA1 counter – LYPLA1 (human) inhibition in PME1 counter-screen; O75608; recombinant LYPLA1, FP-Rh probe fluorescence polarization; inhibition, % at 5.9 µM; actives 0.16% (n = 320,000); AID 2174;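 active means inhibition above the mean of all tested compounds plus 3 SD, set per campaign, cut at about 14% in these data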;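 further: inhibitors block serine hydrolase probe labeling of LYPLA1 so polarization falls; 0% = enzyme with DMSO and 100% = wells lacking LYPLA1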
# Target sequence (O75608 whole entry, looked up): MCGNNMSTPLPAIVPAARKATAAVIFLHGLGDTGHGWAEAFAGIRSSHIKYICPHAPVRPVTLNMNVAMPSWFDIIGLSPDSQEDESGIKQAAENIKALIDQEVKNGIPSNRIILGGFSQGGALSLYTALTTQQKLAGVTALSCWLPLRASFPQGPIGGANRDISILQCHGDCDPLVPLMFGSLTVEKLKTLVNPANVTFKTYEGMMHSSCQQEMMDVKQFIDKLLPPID
# Fam108B counter – Fam108B inhibition, counter-screen for RBBP9 inhibitors. recombinant Fam108B, FP-Rh probe fluorescence polarization. inhibition, % at 9.51 µM. actives 0.33% (n = 300,000). AID 1947;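 active means inhibition above the screen mean inhibition plus 3 SD, computed separately per campaign, cut at about 18% in these data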;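 further: inhibitors lower polarization as less probe binds the enzyme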
# GSTO1 counter – counter-screen for RBBP9 inhibitors: inhibitors of human GSTO1; actives 1.1% (n = 300,000); recombinant GSTO1, activity-based probe fluorescence polarization; P78417; inhibition, % at 5.96 µM;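 active means inhibition above the campaign mean inhibition plus 3 SD, cut at about 35% in these data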;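 further: 0% = GSTO1-1 with DMSO and 100% = wells lacking GSTO1-1 enzyme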
# PME-1 primary – blocks human protein phosphatase methylesterase 1. Q9Y570. recombinant PME-1, FP-Rh probe fluorescence polarization. inhibition, % at 5.9 µM. actives 0.53% (n = 320,000). AID 2130;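 active means inhibition above the campaign mean of all compounds plus 3 SD, cut at about 26% in these data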;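 further: competitive labeling of PME-1 active site by serine hydrolase directed probe; 0% = PME-1 with DMSO and 100% = wells lacking PME-1 enzyme; inhibitors block probe labeling so polarization falls and inhibition rises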
# Target sequence (Q9Y570 whole entry, looked up): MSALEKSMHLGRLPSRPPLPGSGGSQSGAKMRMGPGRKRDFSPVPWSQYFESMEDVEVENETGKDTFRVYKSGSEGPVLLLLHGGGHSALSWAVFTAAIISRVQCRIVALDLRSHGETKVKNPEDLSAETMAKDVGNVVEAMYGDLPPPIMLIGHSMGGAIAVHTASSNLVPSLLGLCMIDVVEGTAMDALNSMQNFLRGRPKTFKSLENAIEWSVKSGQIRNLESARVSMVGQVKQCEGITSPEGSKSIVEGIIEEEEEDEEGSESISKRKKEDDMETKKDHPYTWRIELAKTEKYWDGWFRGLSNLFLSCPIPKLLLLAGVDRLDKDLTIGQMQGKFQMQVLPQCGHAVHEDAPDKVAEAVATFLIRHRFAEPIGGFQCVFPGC
# PREPL inhibitor – inhibits the human prolyl oligopeptidase-like enzyme; Q4J6C6; recombinant PREPL, fluorescence polarization activity-based probe; inhibition, % at 5.96 µM; actives 0.68% (n = 320,000); in the data active means inhibition above about 43%;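 further: 0% = enzyme with DMSO and 100% = wells lacking enzyme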
# LYPLA2 counter – counter-screen for PME1 inhibitors: inhibitors of human LYPLA2; O95372; actives 0.38% (n = 320,000); recombinant LYPLA2, FP-Rh probe fluorescence polarization; inhibition, % at 5.9 µM;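 active means inhibition above the screen-wide mean plus 3 SD, limit set per campaign, cut at about 26% in these data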;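 further: 0% = LYPLA2 with DMSO and 100% = wells lacking LYPLA2 enzyme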
# Fam108b inh conf – Fam108b (mouse) hydrolase inhibition, confirmation assay; shares compounds with Fam108B counter; recombinant Fam108b, FP-Rh probe fluorescence polarization; inhibition, % at 9.51 µM; actives 44% (n = 930); AID 1978;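 active means inhibition above a limit from the primary screen, the mean over all compounds plus 3 SD, cut at about 19% in these data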;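 further: 0% = median of active Fam108b wells and 100% = catalytically dead S170A mutant; inhibitors free the probe so polarization falls as inhibition rises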
# Fam108b inh – inhibits mouse Fam108b in gel-based ABPP. shares compounds with Fam108B counter. recombinant Fam108b, fluorophosphonate probe. inhibition, % at 20 µM. actives 44% (n = 260); in the data active means inhibition above about 40%
# GSTO1 confirm – confirmation of human GSTO1 inhibitors. shares compounds with GSTO1 counter. recombinant GSTO1, probe fluorescence polarization. inhibition, % at 5.96 µM. actives 54% (n = 2,400). AID 2176;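 active means inhibition above the primary screen's cutoff, its mean inhibition plus 3 SD, cut at about 35% in these data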;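 further: loss of polarization as inhibitors block binding of rhodamine sulfonate ester activity probe; 0% = GSTO1 with DMSO and 100% = wells lacking GSTO1 enzyme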
# LYPLA1 conf – counter-screen for PME1 inhibitors: confirmation of human LYPLA1 inhibitors; shares compounds with LYPLA1 counter; recombinant LYPLA1, FP-Rh probe fluorescence polarization; inhibition, % at 5.9 µM; actives 69% (n = 480); AID 2233;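 active means mean inhibition across replicates above the hit cutoff set in the primary screen, cut at about 15% in these data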;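 further: loss of FP-Rh probe labeling of LYPLA1 seen as lower polarization; 0% = LYPLA1 with DMSO and 100% = wells lacking LYPLA1 enzyme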
# Starred values were filed as active, the others as inactive; i = inactive; · = not tested or not shown. This is a sample that favours compounds with a hit; in the whole collection about 1.9% have one here.
SMILES,LYPLA1 counter,Fam108B counter,GSTO1 counter,PME-1 primary,PREPL inhibitor,LYPLA2 counter,Fam108b inh conf,GSTO1 confirm,others
CN1/C(=C\C=C2/C(=O)Oc3ccccc3C2=O)C(C)(C)c2ccccc21,51*,139*,-103,-186,-47,-213,-132,·,LYPLA1 conf=-60
COC(=O)c1ccccc1NC1=C/C(=N\S(=O)(=O)c2cccs2)c2ccccc2C1=O,-3,20*,79*,18,24,9,9,84*,
C#CCOCCOCCOCCNc1nc(N2CCN(C(=O)CCCCCCCCCCNC(=O)[C@H]([C@@H](C)CC)n3cc(CCCCCN)nn3)CC2)nc(N2CCN(C(=O)CCCCCCCCCCNC(=O)[C@H](CCCCN)n3cc(CCCC(=O)O)nn3)CC2)n1,0,4,4,-3,29,15,·,·,
O=C(O)c1cc(O)c2c(c1)[C@@H]([C@H]1c3cc(C(=O)O)cc(O)c3C(=O)c3c(O[C@@H]4O[C@H](CO)[C@@H](O)[C@H](O)[C@H]4O)cccc31)c1cccc(OC3O[C@H](CO)[C@@H](O)[C@H](O)[C@H]3O)c1C2=O (stereo not given in full),28*,99*,84*,74*,106*,90*,116*,80*,
Cn1c(O)c(/C=N/NC(=O)c2cc3ccccc3cc2O)c2ccccc21,15*,36*,16,70*,26,3,31*,·,LYPLA1 conf=16*
CC1=CN2C(=N)/C(=C/c3ccc([N+](=O)[O-])o3)C(=O)N=C2S1,17*,19*,13,33*,16,23,2,·,LYPLA1 conf=-3
CC1=NN(c2ccc(Cl)cc2)C(=O)C1C(c1cccc(O)c1)c1c(C)[nH]n(-c2ccc(Cl)cc2)c1=O (stereo not given),-4,31*,66*,17,9,18,17,56*,
COc1ccc(NC(=O)c2cccnc2)cc1,-3,-4,4,0,2,-5,·,·,
COc1cc(/C=C2/C(=O)N(c3ccc(Br)cc3)N=C2C)cc([N+](=O)[O-])c1O,0,4,4,8,-4,1,·,·,
CCCOc1ccc(/C(CC)=N/NC(=O)C2(C)CC2(Br)Br)cc1 (stereo not given),17*,41*,9,25,2,28*,3,·,LYPLA1 conf=3
COc1ccc(S(=O)(=O)N2CCOCC2)cc1NC(=O)CSc1nnc2n1CCCCC2,·,·,·,·,14,·,·,·,
O=C1c2cccc3c(O)ccc(c23)C(=O)N1Cc1ccccc1,21*,28*,9,26,20,31*,28*,·,LYPLA1 conf=24*
CCC(C)c1ccc(OCc2ccc(C(=O)OC)o2)cc1 (stereo not given),-3,-2,1,1,-6,1,·,·,
Cc1cc(C)n(-c2ccc(C(=O)NCC(c3ccco3)N3CCCC3)cc2)n1 (stereo not given),-1,·,·,-11,9,-8,·,·,
CN(C)c1ccc(/C=C(\C#N)C(=O)NCc2ccco2)cc1,22*,29*,14,18,3,25,-8,·,LYPLA1 conf=14
Oc1c(Br)cc(C=Nc2ccc3nc(-c4ccccc4)[nH]c3c2)c(O)c1Br,-23,33*,53*,35*,43,-21,10,42*,
COc1ccc(NC(=O)c2cc(CC(C)C)nc3ccccc23)cc1,-3,-5,0,-6,5,-4,·,·,
Cc1cccc(C(=O)OC(C)C(=O)Nc2ccc(S(=O)(=O)Nc3ncccn3)cc2)c1C (stereo not given),-2,·,·,-4,17,-4,·,·,
CC(=O)N1CCOc2ccc(S(=O)(=O)NCCc3cccc(C)c3)cc21,5,-3,33,6,-13,8,·,·,
CCCN1C=CC(=C/C=C(\C#N)C(=O)OCC)C=C1,0,5,7,-6,-1,-3,·,·,
COc1cccc(N=C2NC(=O)/C(=C/c3cc([N+](=O)[O-])ccc3O)S2)c1,17*,19*,13,-7,5,-1,15,·,LYPLA1 conf=41*
O=C(C1CCCCC1)N1CCc2[nH]c3ccc(F)cc3c2C1,0,-4,7,-1,4,8,·,·,
O=C(NCC(=O)N1CCC2(CC1)NCCc1[nH]cnc12)c1ccc(F)cc1,4,-5,5,2,-2,4,·,·,
O=c1[nH][nH]c(C(F)(F)F)c1/C=N/N1CCOCC1,-2,-2,6,-1,-5,-5,·,·,
CC(C)CN(C(=O)CCNC(=O)c1ccc(Cl)cc1)C1CCS(=O)(=O)C1 (stereo not given),·,·,·,·,16,·,·,·,
SMILES,LYPLA1 counter,Fam108B counter,GSTO1 counter,PME-1 primary,PREPL inhibitor,LYPLA2 counter,Fam108b inh conf,GSTO1 confirm,others
O=C1c2c(O)cccc2Cc2cccc(O)c21,-20,22*,45*,37*,1,2,43*,6,
CCOc1ccc2nc(N3C(=O)/C(=C/c4ccccc4)NC3=S)sc2c1,6,20*,59*,23,12,-6,12,55*,
CCOC(=O)c1ccc2c(c1)C1C=CCC1C(C(=O)O)N2 (stereo not given),-8,56*,52*,-24,39,4,33*,39*,Fam108b inh=0
O=C1NC(=Nc2ccccc2Cl)S/C1=C\c1cc([N+](=O)[O-])ccc1O,27*,33*,-37,-19,10,4,42*,·,Fam108b inh=30;LYPLA1 conf=31*
COc1cccc(/C=N/NC(=S)Nc2cccc(S(=O)(=O)N(C)C)c2)c1,-5,-1,-3,15,1,1,·,·,
COc1ccc(/C=C/c2nc(S(=O)(=O)c3ccccc3)c(NCCCN(C)C)o2)cc1OC,-1,1,4,-4,29,-4,·,·,
COc1ccc2nc(N3C(=O)/C(=C/c4ccccc4)NC3=S)sc2c1,4,20*,42*,58*,8,-3,22*,56*,
Cc1ccc(S(=O)(=O)/N=C2\C=C(Nc3cccc(C(=O)O)c3)C(=O)c3ccccc32)c(C)c1,-4,35*,93*,23,28,4,49*,91*,Fam108b inh=15
COC(=O)c1ccc(OC(=O)c2ccco2)cc1,-1,-4,8,-2,32,0,·,·,
COc1cc(/C=C2/C(=O)c3cccc([N+](=O)[O-])c3C2=O)c(Br)cc1O,1,27*,47*,32*,31,4,40*,55*,Fam108b inh=45*
Cc1ccc(S(=O)(=O)/N=C2\C=C(Nc3cccc(C(=O)O)c3)C(=O)c3ccccc32)cc1,3,50*,90*,25,32,21,60*,85*,Fam108b inh=0
